Most compounds without a hit are left out; they make up all but 2.8% or so of the library.
POLH inh – DNA polymerase eta (human) inhibition | hit rate 1.2% among 390,000 | recombinant Pol eta, fluorescent DNA replication assay | Q9Y253 | Potency, µM (top dose mostly 114 µM), for inactives: at the highest dose activity change, negative = inhibition, most hits filed as inhibitors; note: potency is the fitted concentration of half-maximal effect; % is set by controls: 0 for no effect and ±100 for the full control effect
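Pol eta (10 nM) was preincubated with compounds for 15 min at room temperature, after which fluorescent replication substrate (50 nM final) was added to start the reaction. Fluorescence was read kinetically at 0 and 10 min.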
PI5P4K alpha inh – inhibitors of human PI5P4K alpha. P48426. PI5P4Kalpha enzyme, ADP-Glo luminescence, 60 min; active compounds read low. max response, %. hit rate 1.2% among 330,000. AID 652105; active = max response of -50% or lower; inconclusive = between -30% and -50%; inactive = -30% or higher; note: value at the top dose of about 77 µM; % is set by controls: 0 for no effect and ±100 for the full control effect
Target sequence (P48426 whole entry, looked up): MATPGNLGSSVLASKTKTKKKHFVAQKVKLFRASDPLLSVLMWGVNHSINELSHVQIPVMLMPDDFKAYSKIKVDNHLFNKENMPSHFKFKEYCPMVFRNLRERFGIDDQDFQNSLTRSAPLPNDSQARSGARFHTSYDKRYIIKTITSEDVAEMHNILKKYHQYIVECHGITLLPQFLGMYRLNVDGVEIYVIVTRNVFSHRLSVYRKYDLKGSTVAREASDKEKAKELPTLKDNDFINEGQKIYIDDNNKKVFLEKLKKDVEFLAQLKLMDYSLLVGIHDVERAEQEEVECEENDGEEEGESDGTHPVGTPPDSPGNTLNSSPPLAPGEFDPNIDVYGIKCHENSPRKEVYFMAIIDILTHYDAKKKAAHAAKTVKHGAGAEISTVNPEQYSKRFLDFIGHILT
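Enzyme plus substrate dispensed, test compounds pinned in, then ATP (5 microM final) added. After 60 min at RT, ADP-Glo reagent 1 for 45 min and reagent 2 for 30 min preceded luminescence imaging.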
WRN inhibitor – blocks human WRN helicase | Q14191 | WRN helicase unwinding, fluorescent forked duplex, kinetic | Potency, µM (titrated, usually from 114 µM), for the others: top-dose activity change, negative = inhibition, hits mostly inhibitors | hit rate 0.46% among 360,000 | AID 651768; note: potency is the fitted concentration of half-maximal effect; % is set by controls: 0 for no effect and ±100 for the full control effect; nearly all actives have a fitted effect of over 55% in size
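Primary qHTS, 1536-well format. 20 nM WRN + compound, 15 min RT; start with 100 nM forked fluorophore/quencher duplex, 2 mM ATP (final); kinetic read ex 525/em 598 nm.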
Pol kappa inh – blocks human DNA polymerase kappa activity | Q9UBT6 | purified Pol kappa, fluorescent DNA synthesis assay, 10 min | Potency, µM (top dose mostly 107 µM), inactives show at the top dose activity, negative = inhibition, usual class: inhibitors | hit rate 0.53% among 400,000 | AID 588579; note: potency is the fitted concentration of half-maximal effect; % is set by controls: 0 for no effect and ±100 for the full control effect
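Pol kappa 10 nM + cpd, 15 min RT; start w/ substrate 50 nM final; fluorescence kinetic read, 0 and 10 min. Neg ctrl: buffer, no enzyme.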
Pol beta inh – inhibitors of human DNA polymerase beta | Pol beta primer extension/strand displacement, fluorescence kinetic | Potency, µM (top dose mostly 114 µM), for inactives: at the top dose activity change, negative = inhibition, actives largely listed as inhibitors | hit rate 1.3% among 340,000 | AID 485314; note: potency is the fitted concentration of half-maximal effect; % is set by controls: 0 for no effect and ±100 for the full control effect
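Preincubation: enzyme (10 nM) with compound, 15 min, RT. Reaction: substrate added to 50 nM final. Reads: 0 and 10 min. Analysis: normalized, Hill fit.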
Pol iota inh – inhibitors of human DNA polymerase iota. Q9UNA4. Pol iota fluorescent replication assay, 10 min. Potency, µM (doses to about 115 µM), for the others: at the top dose activity, negative = inhibition, usual class: inhibitors. hit rate 1% among 390,000; note: potency is the fitted concentration of half-maximal effect
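Pol iota at 10 nM preincubated 15 min with compounds at room temperature; reaction started with fluorescent substrate, 50 nM final. Fluorescence read kinetically at 0 and 10 min; buffer-only wells as negative control.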
Numbers without * were called inactive; ? = inconclusive; / = no result shown; ! = repeats disagree; [ ] = remark or other dose. Unless noted, calls come from the whole dose curve; as a rule, active = well fitted curve in the direction sought with a large enough effect; inconclusive = small, poorly fitted or top-dose-only effect, or another doubt; inactive = no such curve, though single readings can be large; an effect the other way counts as inactive or inconclusive.

SMILES	POLH inh	PI5P4K alpha inh	WRN inhibitor	Pol kappa inh	Pol beta inh	Pol iota inh
c1coc(-c2nc(-c3ccco3)c(-c3ccco3)nc2-c2ccco2)c1	3.98µM*	/	20µM*	8.91µM*	2.51µM*	?
CCc1ccc(NC(=O)C(C)Sc2nc(-c3ccco3)c(C#N)c(=O)[nH]2)cc1 (centres undefined)	17.8µM*	-57.3*	?	-38.8%	-17.3%	?
CC1=NN(c2ccc(Br)cc2)C(=O)/C1=C/c1cccs1	-6.6%	23.7	-33.9%	-7.3%	-8.9%	-17.3%
Cc1ccc(NC(=O)c2cc(-c3ccco3)nc3ccccc23)cc1S(=O)(=O)N1CCOCC1	?	-28.6	?	-41.2%	14.1µM*	15.8µM*
O=C(NN=Cc1ccc([N+](=O)[O-])cc1)c1ccncc1	-16.6%	-1.2	-7.1%	-0.3%	/	18.7%
COc1ccccc1NC(C)=O	0.1%	0.2	1.8%	1.6%	-4.8%	?
CSCc1nc2sc(C(=O)Nc3nc(C)cs3)c(C)c2c(=O)[nH]1	31.6µM*	?	-5.4%[11.6 µM]	-25.3%	-2.5%	?
O=C(O)Cn1cnc2scc(-c3cccs3)c2c1=O	20µM*	-1.2	-16.4%[57.1 µM]	-24.8%	20µM*	?
O=C(CN1CCN(c2ccccc2)CC1)NC(=O)NCc1ccco1	-9.0%	-8.0	8.0%	0.8%	6.5%	8.5%
Clc1ccc([C@H](Cn2ccnc2)OCc2c(Cl)cccc2Cl)c(Cl)c1	/	/	/	-17.2%[19.4 µM]	/	/
O=C1ON=C(c2ccccc2)/C1=C/c1ccc(O)cc1	-12.9%	?	-31.9%	-2.3%	-1.3%	-9.8%
CN(CC(=O)Nc1ccc(Cl)c(C(F)(F)F)c1)C(=O)Cn1cc([N+](=O)[O-])ccc1=O	79.4µM*	?	-3.8%[11.6 µM]	3.5%	/	21.4%
CCn1c(C)cc(C(=O)CSc2nnc(-c3ccco3)o2)c1C	-8.9%	-0.8	0.9%	-10.3%	/	-22.1%
CC1=C(C(=O)N(C)C)CC(CC(=O)NC(c2ccccc2)c2ccccc2)C(=O)N1CCC1=CCCCC1 (centres undefined)	-8.7%	2.2	-2.6%	/	/	/
COc1ccc(OC)c(S(=O)(=O)NC2CC(=O)N(c3cccc(F)c3)C2)c1 (centres undefined)	-15.8%	-2.3	2.3%	2.3%	/	26.6%
CCCCn1c(OC(=S)N(CC)CC)cc(C)nc1=S	/	-2.5	-1.6%	/	/	/
CCc1ccc(OCCCSc2nc(-c3ccc(C(C)(C)C)cc3)nc3cc(=O)[nH]n23)cc1	/	/	/	-25.7%	17.8µM*	?
O=C(O)c1ccc(S(=O)(=O)c2ccc([N+](=O)[O-])cc2[N+](=O)[O-])cc1	79.4µM*	1.0	?	-23.3%	8.5%	1.12µM*
Cc1nnc2ccc(-c3ccc(NC(=O)c4ccco4)cc3)nn12	?	-15.1	-22.7%	0.4%	17.8µM*	-24.4%
O=C(N/N=C/c1c[nH]c2ccccc12)c1ccncc1	-18.7%	?	-14.7%	-7.1%	-11.1%	113.6%
O=C(Nc1nc2c(F)cccc2s1)c1ccc([N+](=O)[O-])o1	5.4%	-2.5	3.2%	-19.3%	5.8%	-28.1%
O=c1c2ccc(F)cc2sn1-c1ccccc1	-14.8%	-108.3*	-7.0%	/	/	/
O=c1c(-c2cc(O)c(O)c(O)c2)coc2cc(O)c(O)c(O)c12	/	/	/	0.398µM*	/	/
O=C(Cc1nnc(NC(=O)c2ccccc2)s1)N/N=C/c1ccc(O)cc1	-21.8%	-28.1	-5.9%	-8.1%	25.1µM*	?
COC(=O)c1ccccc1NC(=O)c1cc2ncc(Br)cn2n1	7.08µM*	?	-35.5%	-20.3%	44.7µM*	?
SMILES	POLH inh	PI5P4K alpha inh	WRN inhibitor	Pol kappa inh	Pol beta inh	Pol iota inh
O=c1c2cc(N3CCOCC3)ccc2[nH]c(=S)n1Cc1ccco1	89.1µM*	/	?	79.4µM*	?	10µM*
Cc1cccc(C)c1NC(=O)Cn1cc(C(=O)c2ccco2)c2ccccc21	?	/	/	-21.7%	50.1µM*	79.4µM*
COc1cc(/C=C/C(=O)c2c(O)ccc3c(C)cc(=O)oc23)ccc1O	?	6.3	-24.6%	-6.4%	21.4%	12.6µM*
CC(=O)/C=C/c1ccc2c(c1)S(=O)(=O)N(C1CCCC1)[C@H]2CC(C)=O	/	/	/	-40.6%	/	?
CCOC(=O)c1cc2c(=O)n3ccccc3nc2n(Cc2ccco2)c1=NC(=O)c1ccccc1OCC	-8.1%	-10.2	-10.1%	-4.0%	1.3%	?
Cc1ccc(CNC(=O)c2cc3c(s2)-c2c(C)cccc2OC3)cc1	-19.1%	/	/	-40.6%	14.1µM*	?
Nc1nc(-c2nn(Cc3ccccc3F)c3ncccc23)ncc1C1CC1	/	/	/	12.2%[60.1 µM]	/	/
CCC1(CC)CNC(=O)NC1	-15.2%	0.1	13.3%	-4.5%	/	36.7%
FC(F)(F)c1cccc(N2CCC(N=CN3CCCCCC3)=N2)c1	89.1µM*	-1.0	0.3%[57.1 µM]	-11.6%	9.1%	-11.9%
O=C(O)c1cc(O)c2c(c1)[C@H]([C@H]1c3cc(C(=O)O)cc(O)c3C(=O)c3c(O[C@@H]4OC(CO)C(O)C(O)C4O)cccc31)c1cccc(O[C@@H]3OC(CO)C(O)C(O)C3O)c1C2=O (some centres undefined)	/	/	/	0.891µM*	/	/
CCc1cccc(NC(=O)Cn2c(-c3ccc(F)cc3)cc(C(C)=O)c2C)c1	-10.4%	/	/	-11.3%[60.1 µM]	29.0%	-4.4%
CCOC(=O)C(O)(NC(=O)c1cccnc1)C(F)(F)F (centres undefined)	-18.9%	0.3	10.2%	-0.3%	-18.8%	14.5%
NS(=O)(=O)c1cc(C(=O)N=Nc2c(O)[nH]c3ccccc23)ccc1Cl	?	-21.2	-7.4%[11.6 µM]	-30.7%	22.4µM*	50.1µM*
Cc1c(N=C2C=CC(=O)c3ccccc32)c(=O)n(-c2ccccc2)n1C	44.7µM*	-61.6*	-20.8%	-7.1%	?	?
COc1cc(Br)cc(/C=N/NC(=O)Cc2ccccc2)c1O	-6.0%	-3.7	-26.9%	-2.0%	/	92.1%
COc1cc(/C=C2\SC(=S)N(NS(=O)(=O)c3ccccc3)C2=O)cc(OC)c1OC	1.4%	-28.6	-26.9%	-16.4%	30.4%	-4.3%
COc1ccc(CCNC(=O)Cn2c(=O)n(-c3ccc(OC)c(OC)c3)c(=O)c3ccccc32)cc1OC	-1.1%	/	/	79.4µM*	22.6%	?
O=C1c2ccccc2C(=O)N1N(c1ccccc1)c1ccccc1	-10.8%	-1.1	-18.8%	-13.4%	/	-27.4%
CN(C(=O)COC(=O)/C=C/c1ccc(F)cc1)c1c(N)n(Cc2ccccc2)c(=O)[nH]c1=O	-7.6%	8.9	0.7%	5.5%	/	15.7%
COc1ccc(C2C(=O)N(C3CCC(C)CC3)CC(=O)N2C2CCCC2)cc1OC (centres undefined)	-11.3%	/	/	11.8%[60.1 µM]	-20.4%	-8.8%
Cc1sc2nc(SCC(=O)Nc3c(C)n(C)n(-c4ccccc4)c3=O)n(C)c(=O)c2c1C	?	/	-15.1%	-26.7%	20µM*	?
COC(=O)C1Sc2[nH]c(=O)sc2C2c3ccccc3OC(=O)C12 (centres undefined)	8.3%	-2.5	4.5%	-7.2%	17.8%	45.4%
O=C(CSc1nc2sccc2c(=O)[nH]1)N1CCN(c2ccccc2)CC1	50.1µM*	?	-11.3%[11.6 µM]	?	25.1µM*	?
